Measured values from PubChem BioAssay (EPA / NIEHS).
Records with an inconclusive call do not appear. Activity calls are given as the source filed them. How the source made its calls, unless noted: active means hit-call score of the fitted dose curve at least 0.9, where 1 is the maximum; inconclusive means response in the unintended direction; inactive means score below 0.9.

Experiments:
[1] = Tanguay_ZF_120hpf_CFIN_legacy: (Legacy) Oregon State University Tanguay Lab 120 Hour Post-fertilization zebrafish Assay for Caudal Fin Malformation (AID 2283649)
Summary of the method: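 Dechorionated Tropical 5D wild-type embryos, one per well from 6 hpf, static exposure to 120 hpf at 28C in 0.64% DMSO. Caudal fin malformation scored by brightfield as present/absent; not scored in dead embryos.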

[2] = Tanguay_ZF_120hpf_PIG_legacy: (Legacy) Oregon State University Tanguay Lab 120 Hour Post-fertilization zebrafish Assay for Pigmentation Malformation (AID 2283650)
Summary of the method: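 Tropical 5D wild-type zebrafish embryos, dechorionated with pronase at 4 hpf, were exposed singly from 6 hpf to 120 hpf statically at 28C in sealed, dark plates with 0.64% DMSO; pigmentation scored present/absent by brightfield microscopy, fitted against DMSO.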

[3] = Tanguay_ZF_120hpf_SWIM_legacy: (Legacy) Oregon State University Tanguay Lab 120 Hour Post-fertilization zebrafish Assay for Swim Bladder Malformation (AID 2283654);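 further: swim bladder malformation in each larva scored yes or no under brightfield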
Summary of the method: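 Dechorionated Tropical 5D wild-type embryos, placed singly from 6 hpf, were statically exposed at 28C to 120 hpf with 0.64% DMSO final; swim bladder malformation was scored present/absent by brightfield microscopy, gain of signal relative to DMSO controls.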

[4] = Tanguay_ZF_120hpf_TRUN_legacy: (Legacy) Oregon State University Tanguay Lab 120 Hour Post-fertilization zebrafish Assay for Truncated Body (AID 2283655)
Summary of the method: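 Dechorionated Tropical 5D wild-type embryos placed singly from 6 hpf and statically exposed to 120 hpf at 28C, final DMSO 0.64%. Truncated body scored as present/absent by brightfield; not scored in dead embryos.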

[5] = Tanguay_ZF_120hpf_NC_legacy: (Legacy) Oregon State University Tanguay Lab 120 Hour Post-fertilization zebrafish Assay for Notochord and Tail Malformation (AID 2283656)
Summary of the method: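 Dechorionated Tropical 5D wild-type zebrafish embryos, one per well from 6 hpf, statically exposed to 120 hpf at 28C in 0.64% DMSO final. Notochord distortion scored present/absent by brightfield; dead embryos excluded.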

[6] = Tanguay_ZF_120hpf_CIRC_legacy: (Legacy) Oregon State University Tanguay Lab 120 Hour Post-fertilization zebrafish Assay for Circulatory Malformation (AID 2283651)
Summary of the method: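 Read-out: presence or absence of circulatory malformation at 120 hpf, scored by brightfield microscopy, fitted in the gain-of-signal direction against DMSO baseline. Wild-type 5D larvae were exposed from 6 hpf after enzymatic chorion removal.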

[7] = read-out: kallikrein-3 (KLK3), KLK3 (gene 354); experiment: LTEA_HepaRG_KLK3: Life Technologies and Expression Analysis (LTEA) Assay for kallikrein-3 (KLK3) using HepaRG (AID 2283652; active means hit-call score of the fitted dose curve at least 0.9, where 1 is the maximum; inactive means score below 0.9); details: mRNA level, 48 h; actives raise or lower the signal
Summary of the method: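 Differentiated human HepaRG cells in serum-free induction medium exposed 48 h in duplicate, eight-point half-log series from 100 uM in 0.5% DMSO. KLK3 mRNA by qRT-PCR, normalised to ACTB, GAPDH, POLR2A; bidirectional fit versus DMSO.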

[8] = read-out: solute carrier (SLC22A6), SLC22A6 (gene 9356); experiment: LTEA_HepaRG_SLC22A6: Life Technologies and Expression Analysis (LTEA) Assay for solute carrier (SLC22A6) using HepaRG (AID 2283653; active means hit-call score of the fitted dose curve at least 0.9, where 1 is the maximum; inactive means score below 0.9); details: mRNA level, 48 h; actives raise or lower the signal
Summary of the method: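 Differentiated HepaRG cells exposed 48 h in serum-free induction medium to 8 half-log concentrations, top 100 uM, in 0.5% DMSO; SLC22A6 mRNA by Fluidigm qRT-PCR normalized to ACTB, GAPDH, POLR2A, fitted bidirectionally versus DMSO.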

[9] = read-out: solute carrier (SLC10A1), SLC10A1 (gene 6554); experiment: LTEA_HepaRG_SLC10A1: Life Technologies and Expression Analysis (LTEA) Assay for solute carrier (SLC10A1) using HepaRG (AID 2283657; active means hit-call score of the fitted dose curve at least 0.9, where 1 is the maximum; inactive means score below 0.9); details: mRNA level, 48 h; actives raise or lower the signal
Summary of the method: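 Differentiated HepaRG cells were plated 48 h, then exposed in serum-free induction medium for 48 h to 8 concentrations (top 100 uM, half-log steps, 0.5% DMSO). SLC10A1 mRNA was quantified by qRT-PCR normalized to ACTB, GAPDH, POLR2A; bidirectional fit versus DMSO.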

[10] = read-out: matrix metalloproteinase-1 (MMP1), MMP1 (gene 4312); experiment: LTEA_HepaRG_MMP1: Life Technologies and Expression Analysis (LTEA) Assay for matrix metalloproteinase-1 (MMP1) using HepaRG (AID 2283658; active means hit-call score of the fitted dose curve at least 0.9, where 1 is the maximum; inactive means score below 0.9); details: mRNA level, 48 h; actives raise or lower the signal
Summary of the method: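 Differentiated human HepaRG cells, 48 h post-plating in serum-free induction medium, were exposed 48 h to eight half-log concentrations topping at 100 uM in 0.5% DMSO, duplicate. MMP1 mRNA measured by Fluidigm TaqMan qRT-PCR, normalized to ACTB, GAPDH, POLR2A; bidirectional fits versus DMSO.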

## Cc1cn([C@H]2C[C@H](N=[N+]=[N-])[C@@H](CO)O2)c(=O)[nH]c1=O
[1]
  outcome: inactive
[2]
  outcome: inactive
[3]
  outcome: inactive
[4]
  outcome: inactive
[5]
  outcome: inactive

## Cc1ccc(C(C)C)cc1
[1]
  outcome: inactive
[2]
  outcome: inactive
[3]
  outcome: inactive
[4]
  outcome: inactive
[5]
  outcome: inactive

## CC/C(=C(/CC)c1ccc(O)cc1)c1ccc(O)cc1
[1]
  outcome: inactive
[3]
  outcome: inactive

## CC(C)(C)c1csc(-c2cc3cc(OCc4ccccc4CC(=O)O)ccc3o2)n1
[6]
  outcome: inactive
[7]
  outcome: inactive
[8]
  outcome: inactive
[3]
  outcome: inactive
[4]
  outcome: inactive
[5]
  outcome: inactive
[9]
  AC50: 24.4 µM (active)
[10]
  outcome: inactive

## Cc1oc2c(NC(=O)c3c(Cl)cccc3Cl)cccc2c1C(C)(C)O
[1]
  outcome: inactive
[2]
  outcome: inactive
[3]
  outcome: inactive
[4]
  outcome: inactive
[5]
  outcome: inactive

## c1ccc2n[nH]nc2c1
[1]
  outcome: inactive
[2]
  outcome: inactive
[3]
  outcome: inactive
[4]
  outcome: inactive
[5]
  outcome: inactive

## Clc1ccccc1C(c1ccccc1)(c1ccccc1)n1ccnc1
[1]
  outcome: inactive
[6]
  outcome: inactive
[3]
  outcome: inactive
[5]
  outcome: inactive

## c1ccc2ccccc2c1
[1]
  outcome: inactive
[2]
  outcome: inactive
[3]
  outcome: inactive
[4]
  outcome: inactive
[5]
  outcome: inactive

## O=C(Nc1ccc(Cl)cc1)Nc1ccc(Cl)c(Cl)c1
[1]
  outcome: inactive
[2]
  outcome: inactive
[3]
  outcome: inactive
[4]
  outcome: inactive
[5]
  outcome: inactive

## CN(C[C@@H](CC[N+]12CCC(C3CCCCC3)(CC1)CC2)c1ccc(Cl)c(Cl)c1)C(=O)c1cc(C(F)(F)F)cc(C(F)(F)F)c1
[1]
  outcome: inactive
[6]
  outcome: inactive
[3]
  outcome: inactive
[4]
  outcome: inactive

## CCOC(=O)O[C@H](C)OC(=O)c1ccc2c(c1)cc(C(=O)NC1CCN(C(C)C)CC1)n2Cc1cc(-c2ccc(Cl)s2)on1
[1]
  outcome: inactive
[2]
  outcome: inactive
[4]
  outcome: inactive
[5]
  outcome: inactive

## O=c1ccc2ccccc2o1
[1]
  outcome: inactive
[2]
  outcome: inactive
[4]
  outcome: inactive
[5]
  outcome: inactive

## O=C(O)c1ccccc1C(=O)OCc1ccccc1
[1]
  outcome: inactive
[2]
  outcome: inactive
[3]
  outcome: inactive
[5]
  outcome: inactive

## CCN(CC)C(=O)c1cc(S(=O)(=O)Cc2ccccc2)c(N2CCC(c3ccccc3)CC2)cc1N(CC)CCN(C)C
[8]
  outcome: inactive
[3]
  outcome: inactive
[4]
  outcome: inactive
[5]
  outcome: inactive
[9]
  outcome: inactive
[10]
  outcome: inactive

## CCCOC(=O)c1cc(O)c(O)c(O)c1
[2]
  outcome: inactive
[7]
  outcome: inactive
[8]
  outcome: inactive
[3]
  outcome: inactive
[4]
  outcome: inactive
[5]
  outcome: inactive
[9]
  outcome: inactive
[10]
  outcome: inactive

## COc1cccc([C@H](O)C2CCN(CCc3ccc(F)cc3)CC2)c1OC
[1]
  outcome: inactive
[4]
  outcome: inactive
[5]
  outcome: inactive
